Assay [1] is described as follows: antimalarial activity against Dd2 strain (AID 2302;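 active = growth inhibition above 50% at the single 2 µM test dose, taken to imply half-maximal potency below 2 µM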;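 note: 0% = DMSO untreated growth and 100% = chloroquine plus artemisinin killed control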). The note with it: P. falciparum Dd2 in RBCs, LDH growth readout, 72 h; at 2 µM; stronger effect = higher value.
A short description of assay [2]: HepG2 cytotoxicity, primary screen, cytotoxicity control for P. falciparum antimalarial project, cell-based, ATP luminescence (AID 2303;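 active = inhibition above 50%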;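 note: 0% = DMSO wells and 100% = digitonin-killed cells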). Particulars: HepG2 viability, 24-48 h, at 10 µM, stronger effect = higher value.
For assay [3], the target named is L-lactate dehydrogenase (Plasmodium falciparum (isolate CDC / Honduras)) (UniProt Q27743). As to the kind of experiment: PfLDH activity inhibition – cell lysate, 3D7 strain, counter-screen for P. falciparum growth inhibition project (AID 2304).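 Note: 0% = vehicle and 100% = reference inhibitor.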 Particulars: P. falciparum 3D7 crude extract, LDH APAD/NBT absorbance; at 2 µM; stronger effect = higher value.
Sequence of L-lactate dehydrogenase (Plasmodium falciparum (isolate CDC / Honduras)) (Q27743 whole entry, looked up): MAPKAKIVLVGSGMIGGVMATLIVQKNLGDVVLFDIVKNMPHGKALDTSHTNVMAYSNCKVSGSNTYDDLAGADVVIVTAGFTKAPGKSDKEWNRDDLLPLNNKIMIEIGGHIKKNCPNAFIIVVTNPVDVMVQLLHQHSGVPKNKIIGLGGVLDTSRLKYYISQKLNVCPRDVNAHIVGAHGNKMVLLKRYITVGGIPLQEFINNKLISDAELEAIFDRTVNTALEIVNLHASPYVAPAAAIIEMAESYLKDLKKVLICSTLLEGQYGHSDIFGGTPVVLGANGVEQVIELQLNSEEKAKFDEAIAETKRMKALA
A short description of assay [4]: inhibition of 3D7 malaria parasite growth – strain 3D7 (AID 2306).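 Note: 0% = DMSO wells and 100% = chloroquine plus artemisinin control wells.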 The note with it: P. falciparum 3D7 erythrocytic growth, LDH absorbance, 72 h; at 2 µM; stronger effect = higher value.
Assay [5] concerns the target Calcium-dependent protein kinase 1 (Plasmodium falciparum (isolate 3D7)) (UniProt P62344). As to the kind of experiment: PfCDPK1 kinase inhibitors, biochemical, TCAMS library (AID 1159585; cut-off not given, nearly all actives have IC50 up to about 0.98 µM;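 note: inhibitors leave more ATP so luminescence rises with inhibition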). The note with it: recombinant PfCDPK1, Kinase-Glo ATP depletion luminescence. For orientation: Kinase-Glo measures the ATP left after a reaction by luminescence.
For assay [6], the target named is Plasmodium falciparum protein kinase 6 (PK6, PF3D7_1337100) (UniProt Q8IDW1). As to the kind of experiment: PfPK6 kinase inhibitors, biochemical, TCAMS library (AID 1159586). The note with it: recombinant PfPK6, Kinase-Glo ATP depletion luminescence.
Sequence of Plasmodium falciparum protein kinase 6 (PK6, PF3D7_1337100) (Q8IDW1 1-305): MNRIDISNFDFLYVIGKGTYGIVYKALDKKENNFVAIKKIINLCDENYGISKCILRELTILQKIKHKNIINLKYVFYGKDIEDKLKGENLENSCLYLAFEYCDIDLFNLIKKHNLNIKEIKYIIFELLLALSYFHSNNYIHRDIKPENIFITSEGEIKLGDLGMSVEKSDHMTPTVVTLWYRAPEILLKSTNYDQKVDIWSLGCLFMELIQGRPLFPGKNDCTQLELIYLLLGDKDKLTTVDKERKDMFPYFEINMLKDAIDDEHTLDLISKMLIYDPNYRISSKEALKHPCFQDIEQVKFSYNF
In assay [7] the target is Protein kinase 7 (PK7), Plasmodium falciparum 3D7 (PF3D7_0213400) (UniProt Q7YTF7). As to the kind of experiment: inhibition of Plasmodium PK7 catalytic activity – biochemical, TCAMS antimalarial set, Kinase-Glo luminescence (AID 1159587). Particulars: recombinant PfPK7, Kinase-Glo ATP depletion luminescence.
Sequence of Protein kinase 7 (PK7), Plasmodium falciparum 3D7 (PF3D7_0213400) (Q7YTF7 1-343): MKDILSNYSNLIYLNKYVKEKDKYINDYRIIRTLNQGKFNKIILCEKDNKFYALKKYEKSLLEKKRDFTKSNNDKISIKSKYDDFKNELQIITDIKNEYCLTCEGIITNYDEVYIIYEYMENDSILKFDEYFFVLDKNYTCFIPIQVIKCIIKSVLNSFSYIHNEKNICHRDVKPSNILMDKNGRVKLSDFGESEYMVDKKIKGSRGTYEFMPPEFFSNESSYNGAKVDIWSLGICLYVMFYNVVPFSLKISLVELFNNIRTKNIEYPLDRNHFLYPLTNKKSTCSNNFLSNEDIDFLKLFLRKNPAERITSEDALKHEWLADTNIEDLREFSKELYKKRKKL
Assay [8] deals with Calcium-dependent protein kinase 4 (Plasmodium falciparum (isolate 3D7)) (UniProt Q8IBS5). Put plainly: PfCDPK4 kinase inhibitors, biochemical, TCAMS library (AID 1159588; cut-off not given, nearly all actives have IC50 up to about 0.91 µM). Particulars: recombinant PfCDPK4, Kinase-Glo ATP depletion luminescence.
Sequence of Calcium-dependent protein kinase 4 (Plasmodium falciparum (isolate 3D7)) (Q8IBS5 whole entry, looked up): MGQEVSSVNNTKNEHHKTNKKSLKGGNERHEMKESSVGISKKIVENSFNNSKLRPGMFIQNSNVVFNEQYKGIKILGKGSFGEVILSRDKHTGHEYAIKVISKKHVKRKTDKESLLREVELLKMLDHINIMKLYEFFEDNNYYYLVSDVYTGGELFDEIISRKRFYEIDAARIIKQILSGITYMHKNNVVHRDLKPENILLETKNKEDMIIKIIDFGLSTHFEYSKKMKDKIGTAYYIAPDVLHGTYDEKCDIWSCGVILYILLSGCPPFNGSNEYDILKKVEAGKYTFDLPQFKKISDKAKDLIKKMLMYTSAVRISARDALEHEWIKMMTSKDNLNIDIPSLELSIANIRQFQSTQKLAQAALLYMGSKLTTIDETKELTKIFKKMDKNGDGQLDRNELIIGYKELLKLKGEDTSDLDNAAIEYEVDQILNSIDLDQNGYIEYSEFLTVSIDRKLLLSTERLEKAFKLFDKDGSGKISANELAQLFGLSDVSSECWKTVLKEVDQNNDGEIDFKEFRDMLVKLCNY

In PubChem BioAssay one finds growth inhibition, inhibition and outcome data, which are given here for 20 compounds.

Molecules are shown by their SMILES. Unmarked numbers belong to inactive results. For some of these results: Results with a measured potency or affinity are listed apart. Activity calls are given as the source filed them. Unless noted, the rule behind the calls is not given here.

Sequence of Calcium-dependent protein kinase 1 (Plasmodium falciparum (isolate 3D7)) (P62344 whole entry, looked up): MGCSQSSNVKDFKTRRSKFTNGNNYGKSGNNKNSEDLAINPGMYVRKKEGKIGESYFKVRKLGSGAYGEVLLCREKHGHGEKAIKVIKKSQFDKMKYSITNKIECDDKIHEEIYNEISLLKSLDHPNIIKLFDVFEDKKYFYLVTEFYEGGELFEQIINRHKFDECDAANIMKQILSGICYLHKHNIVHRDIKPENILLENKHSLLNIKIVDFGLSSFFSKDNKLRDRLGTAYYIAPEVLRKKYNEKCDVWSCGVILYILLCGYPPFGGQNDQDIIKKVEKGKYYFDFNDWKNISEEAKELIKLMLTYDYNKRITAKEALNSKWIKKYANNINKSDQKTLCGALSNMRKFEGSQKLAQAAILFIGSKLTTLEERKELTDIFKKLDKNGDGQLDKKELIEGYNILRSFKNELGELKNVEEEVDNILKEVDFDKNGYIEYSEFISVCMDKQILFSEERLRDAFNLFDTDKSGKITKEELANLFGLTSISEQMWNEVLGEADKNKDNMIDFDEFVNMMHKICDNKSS

With `COc1ccc(CNCc2ccc(F)cc2)cc1-c1cccc(S(=O)(=O)NCCN2CCCC2)c1`, the growth inhibition in assay [1] is 54% (active); in assay [4], 101% (active). The inhibition (commonly the relative decrease from the control value, in per cent) in assay [2] was 43%; in assay [3] it was -3%. The result in assay [5], in assay [6], in assay [7] and in assay [8] was inactive.

`O=C(Nc1cccc(-c2cccc(-c3nc4ccc(C(F)(F)F)cc4[nH]3)c2)c1)c1ccc(=O)[nH]n1`: the growth inhibition in assay [1] is 26%; in assay [4], 103% (active). The inhibition in assay [2] was 63% (active); in assay [3], 0%. Also, the result in assay [5], in assay [6], in assay [7] and in assay [8] was inactive.

In the case of `CCCCN(CCCC)CC(O)c1cc(-c2ccc(Cl)cc2)nc2c(Cl)cc(Cl)cc12` (stereo not given), the growth inhibition in assay [1] and in assay [4] was 97% (active) in each case. The values for the inhibition in assay [2] and in assay [3] were -12% and 1%, respectively. The result in assay [5], in assay [6], in assay [7] and in assay [8] was inactive.

With `O=C(Cc1ccccc1)NC(CCN1CCC(O)(c2cccc(C(F)(F)F)c2)CC1)c1ccc(Cl)c(Cl)c1` (stereo not given), the growth inhibition in assay [1] was 32%; in assay [4], 96% (active). In addition, the inhibition in assay [2] was 25%; in assay [3] it was 1%. Also, the outcome in assay [5], in assay [6], in assay [7] and in assay [8] was inactive.

`CCCCCCN1CCN(Cc2cccc(NC(=O)c3ccc(Cl)c(Cl)c3)c2)CC1`: the growth inhibition in assay [1] was 51% (active); in assay [4], 85% (active). Moreover, the results for the inhibition in assay [2] and in assay [3] were 31% and -4%, respectively. Further, the result in assay [5], in assay [6], in assay [7] and in assay [8] was inactive.

Take `NC(=O)c1cnc2ccc(-c3cncs3)cc2c1Nc1ccc(F)c(Cl)c1`: the growth inhibition is 99% (active) in assay [1] and 97% (active) in assay [4]. Besides, the inhibition was 3% in assay [2] and 6% in assay [3]. The result in assay [5], in assay [6], in assay [7] and in assay [8] was inactive.

Turning to `CC(C)CCn1c(Sc2ccc(C#N)c([N+](=O)[O-])c2)nnc1-c1ccc(N(C)C)cc1`, the growth inhibition is 96% (active) in assay [1] and 97% (active) in assay [4]. Besides, the inhibition was 11% in assay [2] and 3% in assay [3]. Moreover, the result in assay [5], in assay [6], in assay [7] and in assay [8] was inactive.

For the compound `Nc1cnc(C#Cc2cc3ncnc(N(CCN4CCOCC4)c4ccc(OCc5cccc(F)c5)c(Cl)c4)c3s2)cn1`, the growth inhibition in assay [1] was 57% (active); in assay [4] it was 87% (active). Also, the results for the inhibition in assay [2] and in assay [3] were -8% and -9%, respectively. Moreover, the result in assay [5], in assay [6], in assay [7] and in assay [8] was inactive.

`O=C(NCCN1CCCCC1)c1ccc(CNC(=O)c2ccc(O)c(-c3ccc(Cl)c(Cl)c3)c2)cc1`: the growth inhibition in assay [1] is 68% (active); in assay [4], 93% (active). The inhibition was 3% in assay [2] and -8% in assay [3]. The outcome in assay [5], in assay [6], in assay [7] and in assay [8] was inactive.

As for `O=C(CNc1ccc(Cl)c(S(=O)(=O)N2CCCC2)c1)Nc1ccc(Br)cc1F`, the growth inhibition in assay [1] is 97% (active); in assay [4], 99% (active). Moreover, the inhibition in assay [2] is 18%; in assay [3], 4%. In addition, the result in assay [5], in assay [6], in assay [7] and in assay [8] was inactive.

As to `CCCCCCNC(=O)C1Cc2c([nH]c3ccc(C)cc23)C2(CCN(Cc3ccccc3)CC2)N1` (stereo not given), the figures for the growth inhibition in assay [1] and in assay [4] were 25% and 84% (active), respectively. For the same compound, the results for the inhibition in assay [2] and in assay [3] were 25% and 6%, respectively. Besides, the outcome in assay [5], in assay [6], in assay [7] and in assay [8] was inactive.

Turning to `NC(=O)c1ccc(C(=O)Nc2cccc(-c3csc(-c4nc5ccccc5[nH]4)c3)c2)cc1`, the growth inhibition in assay [1] is 35%; in assay [4], 100% (active). The inhibition in assay [2] is 14%; in assay [3], -4%. Besides, the outcome in assay [5], in assay [6], in assay [7] and in assay [8] was inactive.

For `CC(=O)Nc1ccc(CNC2Cc3ccc(-c4ccc(Cl)c(Cl)c4)cc3C2)cc1` (stereo not given), the growth inhibition in assay [1] is 7%; in assay [4], 89% (active). Also, the inhibition in assay [2] was 49%; in assay [3], -3%. Further, the result in assay [5], in assay [6], in assay [7] and in assay [8] was inactive.

For `CCCC(=O)c1cnc2c(OCCCc3cnc[nH]3)cccc2c1Nc1c(C)cccc1C`, the growth inhibition in assay [1] is 14%; in assay [4] it was 98% (active). In addition, the inhibition in assay [2] is 20%; in assay [3], 3%. In addition, the result in assay [5], in assay [6], in assay [7] and in assay [8] was inactive.

With `CC(=O)Nc1ccc(C(=O)Nc2ccc(-c3cccc(-c4nc5ccc(C(F)(F)F)cc5[nH]4)c3)cc2)cn1`, the growth inhibition in assay [1] was 98% (active); in assay [4], 102% (active). For the same compound, the figures for the inhibition in assay [2] and in assay [3] were 29% and -2%, respectively. Besides, the outcome in assay [5], in assay [6], in assay [7] and in assay [8] was inactive.

For the compound `CCNc1cc(C)nc(Nc2ccc(NC(=O)c3ccc(OC)c(OC)c3)cc2)n1`, the growth inhibition was 65% (active) in assay [1] and 101% (active) in assay [4]. Moreover, the inhibition was 19% in assay [2] and 0% in assay [3]. The result in assay [5], in assay [6], in assay [7] and in assay [8] was inactive.

As to `COc1cc(OC)cc(C(=O)Nc2nc(-c3ccccn3)cs2)c1`, the growth inhibition in assay [1] was 72% (active); in assay [4], 97% (active). The results for the inhibition in assay [2] and in assay [3] were 47% and 1%, respectively. The outcome in assay [5], in assay [6], in assay [7] and in assay [8] was inactive.

As for `COc1ccc(-c2ccc(NC(=O)c3cccc(Cl)c3)cc2)cc1CN1CCC(O)CC1`, the growth inhibition in assay [1] is 12%; in assay [4], 102% (active). The inhibition was 15% in assay [2] and -5% in assay [3]. Also, the result in assay [5], in assay [6], in assay [7] and in assay [8] was inactive.

As for `CCOc1ccc(-c2cc3nc(C4CCNCC4)c(C(=O)Nc4ccc(C)cc4Cl)cn3n2)cc1`, the growth inhibition was 22% in assay [1] and 95% (active) in assay [4]. In addition, the inhibition in assay [2] is 63% (active); in assay [3], 2%. Also, the result in assay [5], in assay [6], in assay [7] and in assay [8] was inactive.

Take `CS(=O)(=O)N(c1ccccc1)c1cc(C(=O)N[C@@H](Cc2ccccc2)[C@H](O)CNC2CCCCC2)cc(N2CCCC2=O)c1`: the growth inhibition in assay [1] is 97% (active); in assay [4] it was 100% (active). Moreover, the inhibition was 8% in assay [2] and -3% in assay [3]. The outcome in assay [5], in assay [6], in assay [7] and in assay [8] was inactive.
